Test results: article PMC6602471
Whole data set: some 1,300 sequences, median “log fluorescence intensity” near 8.3, cut for the highest 2% near 12. The sample as a whole holds a higher share of the highest values than the screen did.

target: T1, ETS1 (Homo sapiens, UniProt P14921 1-441); test: custom PBM; custom protein-binding microarray; buffer, salt, pH and temperature not stated; high values mean tight binding; conditions: dsDNA, one strand shown
T1 sequence: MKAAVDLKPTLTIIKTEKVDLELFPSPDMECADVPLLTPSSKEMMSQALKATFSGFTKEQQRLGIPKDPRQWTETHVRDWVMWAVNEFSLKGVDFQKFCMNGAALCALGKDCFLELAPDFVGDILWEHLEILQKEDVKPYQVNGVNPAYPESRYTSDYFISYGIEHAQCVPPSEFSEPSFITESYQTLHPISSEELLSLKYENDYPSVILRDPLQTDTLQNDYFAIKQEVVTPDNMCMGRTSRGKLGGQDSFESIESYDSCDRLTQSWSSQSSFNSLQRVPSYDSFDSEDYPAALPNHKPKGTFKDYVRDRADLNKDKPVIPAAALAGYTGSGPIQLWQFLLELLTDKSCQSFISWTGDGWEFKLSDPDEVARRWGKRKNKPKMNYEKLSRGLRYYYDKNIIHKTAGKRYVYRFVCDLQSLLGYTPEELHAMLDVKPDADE

| Sequence | binding signal |
| --- | --- |
| GGAAAAAGGCCCAGGGTAACACCGGAAGTGGGCTAAGTCTTGATTCGCTTGACGCTGCTG | 12.1 log fluorescence intensity |
| GGAAAAAGGCCCGGGGTAACACCGGAAGTGGGCTTAGTCTTGATTCGCTTGACGCTGCTG | 12.5 log fluorescence intensity |
| CAGCAAAGGACTTCTTCCCTGAAGCAATTGATAACCGTCTTGATTCGCTTGACGCTGCTG | 8.31 log fluorescence intensity |
| GGAAAAAGGCCCAGGGTCACACCGGAAGTGGGCTTAGTCTTGATTCGCTTGACGCTGCTG | 11.9 log fluorescence intensity |
| GGAAAAAGGCCCAGGGTAACACCGGAAGTGGGCTGAGTCTTGATTCGCTTGACGCTGCTG | 11.9 log fluorescence intensity |
| GGAAAAAGGCCCAGGGTAACACCGGAAGTGGGCTTTGTCTTGATTCGCTTGACGCTGCTG | 12.1 log fluorescence intensity |
| GGAAAAAGGCCCACGGTAACACCGGAAGTGGGCTTAGTCTTGATTCGCTTGACGCTGCTG | 12.2 log fluorescence intensity |
| CAGCATAGGACTTGTTCCCTGAAGCAATTGATAACCGTCTTGATTCGCTTGACGCTGCTG | 8.34 log fluorescence intensity |
| TAAAGGGAAGACGGTTGTGGTAGTTCCGGGTATCAAGTCTTGATTCGCTTGACGCTGCTG | 8.76 log fluorescence intensity |
| GGTAAAAGGCCCAGGGTAACACCGGAAGTGGGCTTAGTCTTGATTCGCTTGACGCTGCTG | 11.9 log fluorescence intensity |
| CGGAAGTGTCGTAAACGTCGCATATCCGGTTCTTCTGTCTTGATTCGCTTGACGCTGCTG | 12.2 log fluorescence intensity |
| GGAAAAAGGCCCAGGGTAACACCGGAAGTGGGTTTAGTCTTGATTCGCTTGACGCTGCTG | 12 log fluorescence intensity |
| TGTCGGGTAAGGGTATGTAGATCACGTGAATGAAAAGTCTTGATTCGCTTGACGCTGCTG | 8.34 log fluorescence intensity |
| GTGTATAGGATCCCATCGAACACACGTGTTAAAATGGTCTTGATTCGCTTGACGCTGCTG | 8.36 log fluorescence intensity |
| TACTGACATATATATGCGAATGCACATGAATAGACCGTCTTGATTCGCTTGACGCTGCTG | 8.43 log fluorescence intensity |
| GATTAATCTCTGCCCTTATTCGCACGTGCCATAACAGTCTTGATTCGCTTGACGCTGCTG | 8.31 log fluorescence intensity |
| TGTCGGGTAAGGGAATGTAGATCACTTGAATGAAAAGTCTTGATTCGCTTGACGCTGCTG | 8.32 log fluorescence intensity |
| TGAAAAAGGCCCAGGGTAACACCGGAAGTGGGCTTAGTCTTGATTCGCTTGACGCTGCTG | 11.8 log fluorescence intensity |
| CACAATTTTTACAGTAATGGAGCACGCGTAACTCCTGTCTTGATTCGCTTGACGCTGCTG | 8.32 log fluorescence intensity |
| CTGGGACTTGACCCAACTCTGCCACGTGGGTCGATTGTCTTGATTCGCTTGACGCTGCTG | 8.33 log fluorescence intensity |

| Sequence | binding signal |
| --- | --- |
| CGGAAGTGTCGTAAACGTCGGATATCAGGTTCTTCTGTCTTGATTCGCTTGACGCTGCTG | 8.51 log fluorescence intensity |
| CGGAAGTGTCGTAAACGTCGGATATCCAGTTCTTCTGTCTTGATTCGCTTGACGCTGCTG | 8.64 log fluorescence intensity |
| CGGAAGTGTCGTAAACGCCGGATATCCGGTTCTTCTGTCTTGATTCGCTTGACGCTGCTG | 13.1 log fluorescence intensity |
| CTGAAGTGTCGTAAACGTCGGATATCCGGTTCTTCTGTCTTGATTCGCTTGACGCTGCTG | 11.8 log fluorescence intensity |
| GATTAATTTCTGCCCTTATTCGTACGTGCCATAACAGTCTTGATTCGCTTGACGCTGCTG | 8.36 log fluorescence intensity |
| TAAAGGGAAGAGGGTTGTGGTAGTTCCGGGTATTAAGTCTTGATTCGCTTGACGCTGCTG | 8.6 log fluorescence intensity |
| GTGTATAGGATCCCATCCAACACACGTGTTAAAATGGTCTTGATTCGCTTGACGCTGCTG | 8.35 log fluorescence intensity |
| GCTGCTGCGGTGCATACCCCACCGGATGTGACCCCAGTCTTGATTCGCTTGACGCTGCTG | 10.1 log fluorescence intensity |
| GGCAAAAGGCCCAGGGTAACACCGGAAGTGGGCTTAGTCTTGATTCGCTTGACGCTGCTG | 11.7 log fluorescence intensity |
| GCTGCTGTGGTGCATACCCCACCGGATGTGACCCCGGTCTTGATTCGCTTGACGCTGCTG | 10.3 log fluorescence intensity |
| TCCGGCTACCAGCTCCACCCACTTCAAGCCTTGTAGGTCTTGATTCGCTTGACGCTGCTG | 8.4 log fluorescence intensity |
| GCGGCTGCGGTGCATACCCCACCGGATGTGACCCCGGTCTTGATTCGCTTGACGCTGCTG | 10 log fluorescence intensity |
| GCTGCTGCGGTGCATACCCCACCGGATGTAACCCCGGTCTTGATTCGCTTGACGCTGCTG | 10 log fluorescence intensity |
| TGTCGGGTAAGGGAATGTAGATCACGTGAATGTAAAGTCTTGATTCGCTTGACGCTGCTG | 8.34 log fluorescence intensity |
| CGGAAGTGTCGTAAACGTCGGATATCCGGTCCTTCTGTCTTGATTCGCTTGACGCTGCTG | 12.1 log fluorescence intensity |
| CAGCATAGGACTTCCTCCCTGAAGCAATTGATAACCGTCTTGATTCGCTTGACGCTGCTG | 12.7 log fluorescence intensity |
| TTAAGGGAAGACGGTTGTGGTAGTTCCGGGTATTAAGTCTTGATTCGCTTGACGCTGCTG | 8.48 log fluorescence intensity |
| TGTCGGGTAAGGGCATGTAGATCACGTGAATGAAAAGTCTTGATTCGCTTGACGCTGCTG | 8.41 log fluorescence intensity |
| CTGGGACTTGAACCAACTCTGCCACGTGGGTCGTTTGTCTTGATTCGCTTGACGCTGCTG | 8.34 log fluorescence intensity |
| GCTGCAGCGGTGCATACCCCACCGGATGTGACCCCGGTCTTGATTCGCTTGACGCTGCTG | 10.4 log fluorescence intensity |
